Data reported in PubChem BioAssay AID1159580 (chemical genetic matrix, 2015).
About 2,000 (36%) of roughly 5,500 compounds were called active. Not shown: some 18% with an inconclusive outcome. Rule as the data show it: active = normalized growth mostly below about 0.91 (no sharp cut-off); inconclusive = no clear call, values can overlap the other calls; inactive = mostly above about 0.92. The list shows a part of the results.

Experiment: chemical genetic growth profiling, strain panel (AID 1159580);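 also: tested at 20 µM; growth read once vehicle control cultures reached saturation at 30 °C; 1 = growth at the plate median or of vehicle wells; lower values mean less growth of the strain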
Details: growth OD

Measured: normalized growth

COc1cc([C@H]2Oc3cc([C@H]4Oc5cc(O)cc(O)c5C(=O)[C@@H]4O)ccc3O[C@@H]2CO)ccc1O
inactive: S. cerevisiae deletion strains, locus YJR075W, strain HOC1, stronger effect = lower value 0.999 | S. cerevisiae deletion strains, locus YKL009W, strain mrt4, stronger effect = lower value 0.984 | S. cerevisiae deletion strains, locus YKL068W, stronger effect = lower value 0.981 | S. cerevisiae deletion strains, locus YKL085W, strain MDH1 (second series), stronger effect = lower value 1.02 | S. cerevisiae deletion strains, locus YKL085W, strain MDH1, stronger effect = lower value 1.02 | S. cerevisiae deletion strains, locus YKL160W, strain elf1, stronger effect = lower value 1.01 | S. cerevisiae deletion strains, locus YKL190W, strain CNB1, stronger effect = lower value 0.989 | S. cerevisiae deletion strains, locus YKR001C, strain vps1, stronger effect = lower value 0.961 | S. cerevisiae deletion strains, locus YKR026C, strain gcn3, stronger effect = lower value 1.01 | S. cerevisiae deletion strains, locus YKR091W, strain srl3, stronger effect = lower value 1.01 | S. cerevisiae deletion strains, locus YLL001W, strain dnm1, stronger effect = lower value 1.01 | S. cerevisiae deletion strains, locus YLL026W, stronger effect = lower value 1.01 | S. cerevisiae deletion strains, locus YLL041C, strain sdh2, stronger effect = lower value 1.01 | S. cerevisiae deletion strains, locus YLR027C, strain aat2, stronger effect = lower value 1.02 | S. cerevisiae deletion strains, locus YLR039C, strain RIC1, stronger effect = lower value 0.945 | S. cerevisiae deletion strains, locus YLR058C, strain SHM2, stronger effect = lower value 0.998 | S. cerevisiae deletion strains, locus YLR102C, strain apc9, stronger effect = lower value 0.979 | S. cerevisiae deletion strains, locus YLR113W, strain HOG1, stronger effect = lower value 0.986 | S. cerevisiae deletion strains, locus YLR221C, strain rsa3, stronger effect = lower value 0.988 | S. cerevisiae deletion strains, locus YLR258W, strain gsy2, stronger effect = lower value 1 | S. cerevisiae deletion strains, locus YLR262C, strain YPT6 (second series), stronger effect = lower value 1.03 | S. cerevisiae deletion strains, locus YLR262C, strain YPT6, stronger effect = lower value 0.953 | S. cerevisiae deletion strains, locus YLR268W, strain sec22, stronger effect = lower value 0.965 | S. cerevisiae deletion strains, locus YLR320W, strain mms22, stronger effect = lower value 0.991 | S. cerevisiae deletion strains, locus YLR330W, strain CHS5, stronger effect = lower value 1 | S. cerevisiae deletion strains, locus YLR342W, strain FKS1 (second series), stronger effect = lower value 1.01 | S. cerevisiae deletion strains, locus YLR342W, strain FKS1, stronger effect = lower value 1.01 | S. cerevisiae deletion strains, locus YLR357W, strain rsc2, stronger effect = lower value 1.03 | S. cerevisiae deletion strains, locus YLR370C, strain arc18, stronger effect = lower value 1 | S. cerevisiae deletion strains, locus YLR371W, strain rom2, stronger effect = lower value 0.971 | S. cerevisiae deletion strains, locus YLR384C, strain iki3, stronger effect = lower value 1.02 | S. cerevisiae deletion strains, locus YLR418C, strain cdc73, stronger effect = lower value 0.978 | S. cerevisiae deletion strains, locus YML016C, strain PPZ1, stronger effect = lower value 1.01 | S. cerevisiae deletion strains, locus YML032C, strain rad52, stronger effect = lower value 0.945 | S. cerevisiae deletion strains, locus YML120C, strain ndi1, stronger effect = lower value 1.01 | S. cerevisiae deletion strains, locus YML124C, strain tub3, stronger effect = lower value 0.986 | S. cerevisiae deletion strains, locus YMR058W, strain fet3, stronger effect = lower value 0.998 | S. cerevisiae deletion strains, locus YMR078C, strain ctf18, stronger effect = lower value 0.979 | S. cerevisiae deletion strains, locus YMR125W, strain sto1, stronger effect = lower value 1.03 | S. cerevisiae deletion strains, locus YMR129W, stronger effect = lower value 1.01 | S. cerevisiae deletion strains, locus YMR205C, strain PFK2, stronger effect = lower value 1.01 | S. cerevisiae deletion strains, locus YMR223W, strain ubp8, stronger effect = lower value 0.958 | S. cerevisiae deletion strains, locus YMR231W, strain pep5, stronger effect = lower value 1.01 | S. cerevisiae deletion strains, locus YMR263W, strain SAP30, stronger effect = lower value 0.998 | S. cerevisiae deletion strains, locus YMR307W, strain GAS1, stronger effect = lower value 0.905 | S. cerevisiae deletion strains, locus YNL067W, strain RPL9B, stronger effect = lower value 0.994 | S. cerevisiae deletion strains, locus YNL071W, strain lat1, stronger effect = lower value 0.995 | S. cerevisiae deletion strains, locus YNL128W, strain TEP1, stronger effect = lower value 0.993 | S. cerevisiae deletion strains, locus YNL153C, strain GIM3, stronger effect = lower value 1 | S. cerevisiae deletion strains, locus YNL183C, strain NPR1, stronger effect = lower value 0.932 | S. cerevisiae deletion strains, locus YNL209W, strain ssb2, stronger effect = lower value 1.01 | S. cerevisiae deletion strains, locus YNL233W, strain BNI4, stronger effect = lower value 0.997 | S. cerevisiae deletion strains, locus YNL248C, strain rpa49, stronger effect = lower value 1.01 | S. cerevisiae deletion strains, locus YNL250W, strain rad50, stronger effect = lower value 0.975 | S. cerevisiae deletion strains, locus YNL271C, strain bni1, stronger effect = lower value 0.969 | S. cerevisiae deletion strains, locus YNL298W, strain CLA4, stronger effect = lower value 0.965 | S. cerevisiae deletion strains, locus YNL307C, strain MCK1, stronger effect = lower value 0.969 | S. cerevisiae deletion strains, locus YNL322C, strain KRE1 (second series), stronger effect = lower value 1.01 | S. cerevisiae deletion strains, locus YNL322C, strain KRE1, stronger effect = lower value 0.993 | S. cerevisiae deletion strains, locus YNR049C, strain mso1, stronger effect = lower value 1.01 | S. cerevisiae deletion strains, locus YNR052C, strain pop2, stronger effect = lower value 0.979 | S. cerevisiae deletion strains, locus YOL006C, strain TOP1, stronger effect = lower value 0.969 | S. cerevisiae deletion strains, locus YOL012C, strain htz1 0.746 | S. cerevisiae deletion strains, locus YOL147C, strain pex11, stronger effect = lower value 0.973 | S. cerevisiae deletion strains, locus YOR001W, strain rrp6, stronger effect = lower value 1.01 | S. cerevisiae deletion strains, locus YOR061W, strain CKA2, stronger effect = lower value 1 | S. cerevisiae deletion strains, locus YOR069W, strain VPS5, stronger effect = lower value 1.01 | S. cerevisiae deletion strains, locus YOR070C, strain gyp1, stronger effect = lower value 1.01 | S. cerevisiae deletion strains, locus YOR080W, strain dia2, stronger effect = lower value 1.02 | S. cerevisiae deletion strains, locus YOR083W, strain WHI5, stronger effect = lower value 1.01 | S. cerevisiae deletion strains, locus YOR106W, strain vam3, stronger effect = lower value 1.01 | S. cerevisiae deletion strains, locus YOR136W, strain idh2, stronger effect = lower value 0.973 | S. cerevisiae deletion strains, locus YOR144C, strain elg1, stronger effect = lower value 0.96 | S. cerevisiae deletion strains, locus YOR184W, strain ser1, stronger effect = lower value 0.947 | S. cerevisiae deletion strains, locus YOR231W, strain MKK1, stronger effect = lower value 1.02 | S. cerevisiae deletion strains, locus YOR265W, strain rbl2, stronger effect = lower value 1.01 | S. cerevisiae deletion strains, locus YOR270C, strain vph1, stronger effect = lower value 0.961 | S. cerevisiae deletion strains, locus YOR290C, strain snf2, stronger effect = lower value 0.996 | S. cerevisiae deletion strains, locus YOR316C, strain cot1, stronger effect = lower value 0.985 | S. cerevisiae deletion strains, locus YPL051W, strain arl3, stronger effect = lower value 1 | S. cerevisiae deletion strains, locus YPL055C, strain LGE1, stronger effect = lower value 0.995 | S. cerevisiae deletion strains, locus YPL078C, strain atp4, stronger effect = lower value 1.02 | S. cerevisiae deletion strains, locus YPL106C, strain sse1, stronger effect = lower value 0.994 | S. cerevisiae deletion strains, locus YPL240C, strain hsp82, stronger effect = lower value 1.01 | S. cerevisiae deletion strains, locus YPL241C, strain CIN2, stronger effect = lower value 0.975 | S. cerevisiae deletion strains, locus YPL256C, strain CLN2, stronger effect = lower value 1.01 | S. cerevisiae deletion strains, locus YPR119W, strain clb2, stronger effect = lower value 0.993 | S. cerevisiae deletion strains, locus YPR141C, strain kar3, stronger effect = lower value 0.985 | S. cerevisiae deletion strains, locus YPR163C, strain tif3, stronger effect = lower value 0.973 | S. cerevisiae deletion strains, locus YPR167C, strain met16, stronger effect = lower value 0.996 | S. cerevisiae deletion strains, strain wtn01, stronger effect = lower value 0.987 | S. cerevisiae strains, strain wild type, stronger effect = lower value 1
